In PubChem BioAssay (NCI):
Compounds without any hit were thinned out: in the full panel of roughly 79,000, 15% have a hit. Unmarked numbers belong to inactive results. Calls of active or inactive are those of the source. No stated cut-off is given here; in the data, active means growth inhibition above about 70%; inactive means the rest.

Tests used:
[1] = NCI Yeast Anticancer Drug Screen. Data for the rad50 strain (AID 155);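 further: 0% = growth of vehicle-only cultures of the same strain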; settings: S. cerevisiae rad50 strain growth inhibition; at 50.0 µM; active compounds read high
Summary of the method: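 Readout: growth inhibition relative to vehicle-treated cultures. Compound exposure was carried out in a genetically defined yeast strain deficient in DNA damage repair.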

[2] = NCI Yeast Anticancer Drug Screen. Data for the mec2-1 strain (AID 157); settings: S. cerevisiae mec2-1 strain, at 50.0 µM, active compounds read high
Summary of the method: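 Compounds were applied to mec2-1 yeast cells. Their growth was then compared with that of vehicle-treated cultures to give growth inhibition.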

[3] = NCI Yeast Anticancer Drug Screen. Data for the sgs1 mgt1 strain (AID 161);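 further: 0% = growth of cultures given vehicle only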; settings: S. cerevisiae sgs1 mgt1 strain, at 50.0 µM, active compounds read high
Summary of the method: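 Growth of a repair-deficient yeast mutant was monitored after compound treatment and expressed as inhibition relative to vehicle-treated cultures.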

[4] = NCI Yeast Anticancer Drug Screen. Data for the cln2 rad14 strain (AID 165);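 further: 0% = growth equal to vehicle treated cultures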; settings: S. cerevisiae cln2 rad14 strain, at 50.0 µM, active compounds read high
Summary of the method: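 Strain: cln2 rad14 yeast, altered in cell cycle control and DNA damage repair. Read-out: growth inhibition vs vehicle.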

[5] = NCI Yeast Anticancer Drug Screen. Data for the bub3 strain (AID 167); settings: S. cerevisiae bub3 mutant strain, at 50.0 µM, active compounds read high
Summary of the method: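 Readout: yeast growth inhibition, expressed relative to vehicle-only wells. The test organism is a mutant strain from a panel with lesions in DNA repair or checkpoint genes.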

[6] = NCI Yeast Anticancer Drug Screen. Data for the mlh1 rad18 strain (AID 175); settings: S. cerevisiae mlh1 rad18 strain growth inhibition; at 50.0 µM; active compounds read high
Summary of the method: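 A repair-deficient yeast strain is exposed to test compound, and growth is scored relative to vehicle-treated controls.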

SMILES	growth inhibition [1] [%]	growth inhibition [2] [%]	growth inhibition [3] [%]	growth inhibition [4] [%]	growth inhibition [5] [%]	growth inhibition [6]
CC1=Nc2ccccc2S/C1=C(/C)NN	21.4	8.55	0.2	15.6	1.8	0.9%
CC(CN(C)C)/C(=N\Nc1ccccc1)c1ccccc1 (configuration not stated)	16.5	10	29.2	1.1	-7.85	35.4%
Cc1cccc(N=C/C=C/c2ccccc2)c1C	0.85	-6.4	-20.7	-50.6	-4.7	-5.85%
CC(=O)c1cc([N+](=O)[O-])c(N)s1	7.35	-3.2	-13.2	5.25	-4.15	-3.8%
O=C(c1cccc([N+](=O)[O-])c1)c1cccs1	6.6	-7.2	-9.05	4.3	-5.2	-4.05%
C=C1CC23CC[C@H]4[C@@](C)(CCC[C@@]4(C)C(=O)OC4OC(CO)C(O)C(O)C4O)[C@@H]2CC[C@@]1(OC1OC(CO)C(O)C(O)C1OC1OC(CO)C(O)C(O)C1O)C3 (some centres not stated)	-6.6	-38.5	-38.1	25.4	-39.4	-16%
CCn1c(=O)c2c3cc(OC(C)=O)ccc3oc2c2ccc(OC(C)=O)cc21	-23.3	-24.4	-6.8	10.3	12.9	-4.75%
CNCCCC1c2ccccc2C=Cc2ccccc21	5.5	2.9	12.8	-1.7	0.15	11.8%
CCCCCCCCCCCCCCCCS(=O)(=O)N/N=C(/c1cccc(N)c1)N1CCOCC1	-29.6	-40.8	-13.2	4.2	-7.75	-21.2%
O=C1CSC(c2c[nH]c3ccccc23)N1c1cccc([N+](=O)[O-])c1 (configuration not stated)	-61.2	-39.5	-59.9	-0.7	-59	-39%
CCOC(=O)C1=C(C)NC(C)=C(C(=O)OCC)C1C	-29.1	-35.9	4.5	-10.5	-22.1	-6.8%
C/C(CC(=O)NCCc1ccccc1)=N\NS(=O)(=O)c1ccc(C)cc1	37.1	-6.6	10.2	28.3	-4.2	8%
CCCCCCCC(=O)Oc1c(Cl)c(Cl)c(C#N)c(Cl)c1C#N	20.9	-3.55	11.5	13.7	5.8	25.4%
CN(CCCn1ccnc1[N+](=O)[O-])CCCn1ccnc1[N+](=O)[O-]	-28.1	-12.6	-0.35	3.85	-5.05	11.6%
CSC(=Nc1nnc(-c2ccc([N+](=O)[O-])cc2)s1)SC	8.35	1.2	-23.6	-11.6	-5.5	-47%
C=C1C(O)CC2C(O)C3(C)CCC(C)(C)C3C12O (configuration not stated)	3.55	1.2	12.2	15.3	-0.25	11.7%
O=c1oc(-c2ccccc2)nc2c1CCCS2	-1.2	-0.95	-5.65	1.85	-8.25	-3.05%
NC1=NN(c2ccccc2)C(=O)/C1=C\n1c(=S)[nH]c2ccccc21	-22.4	-19.9	-39.6	-16.3	-25.4	-26.6%
CN1c2ccccc2N(C(=O)c2ccccc2)C(CC(=O)O)c2cccn21 (configuration not stated)	-22.4	-40.5	-33.1	23.8	-45	-16.3%

SMILES	growth inhibition [1] [%]	growth inhibition [2] [%]	growth inhibition [3] [%]	growth inhibition [4] [%]	growth inhibition [5] [%]	growth inhibition [6]
CC(C)(C)OC(=O)N(CCCCNC(=O)c1ccccc1)CCCNC(=O)c1ccccc1	13.4	-8.5	-30	-26.5	-36.5	-64%
Cc1ccc(S(=O)(=O)OCC(c2ccccc2)C(F)(F)F)cc1 (configuration not stated)	-3.25	-14.2	12.4	-23.7	18.6	-1%
CN=C(N)N/N=C(\c1ccccc1)c1ccc(Cl)cc1	43.4	11.6	43.1	3.55	34.6	72.9% (active)
CNC(=O)C1CCCN1C(=O)C(Cl)Cl (configuration not stated)	-1.95	-10.6	0.9	-21.9	-10.8	14.2%
COC(=O)c1cccc(C(=O)CC(=O)c2ccccc2)c1	18.6	12.7	8.1	12.3	11.2	11.6%
Cn1cnc([N+](=O)[O-])c1Sc1nc(N)nc2c1ncn2C1OC(CO)C(O)C1O (configuration not stated)	-9.3	20.3	15.6	25.1	14.2	-8.5%
CN(c1ccccc1Cl)S(=O)(=O)c1ccc([N+](=O)[O-])cc1	-14.2	-45.9	12.2	3.9	26.4	-2.25%
CCC1(C(=O)O)NC(=O)NC1=O (configuration not stated)	-2.55	-11.6	-12.3	-8.95	4.5	-4.25%
Cc1cccc(Nc2nc(NNC(=O)Cc3ccccc3)nc(NNC(=O)c3ccncc3)n2)c1	17.4	-12.9	42.2	33.4	22.6	18.8%
CCCCCCCCCCCCSCCO	20.9	10.8	39	31.4	17.1	39%
CCOC(=O)C(C(O)c1ccc([N+](=O)[O-])cc1)P(=O)(OCC)OCC (configuration not stated)	24.3	-16.4	-4.7	5.25	-10.9	-20.2%
O=P(c1ccccc1)(c1ccccc1)c1ccccc1OCCOCCOc1ccccc1P(=O)(c1ccccc1)c1ccccc1	-7.2	-3.75	5.9	-16.8	0.35	13.9%
O=C1C2C(Cl)C(Cl)C(Cl)C(Cl)C2C(=O)N1NC1CCC([N+](=O)[O-])CC1[N+](=O)[O-] (configuration not stated)	-22.9	-16.4	-18.5	17.4	2.5	10.1%
O=C(O)c1ccc2c(c1)S(=O)(=O)c1ccccc1C2=O	14.1	17.5	-3.8	9.6	23.9	17.1%
CN(C)c1nc(NN)c2c(-c3ccccc3)c(-c3ccccc3)oc2n1	10.2	3.9	2.3	9.35	20.2	-11.2%
CC(=O)OCCC12CCC(CC1Cl)C2(C)C (configuration not stated)	-1.45	-9.7	9.85	24.7	-3.05	-3.55%
CCC(COC(=O)C(c1ccccc1)c1ccccc1)NC1CCCCC1 (configuration not stated)	27.4	14.3	44.8	14.8	6.45	27.6%
CC(=O)OC1C(C(O)CO)OC2OC(C)(C)OC21 (configuration not stated)	-10.9	-14.1	-14	-58.8	-59.5	-6.25%
